TDP1 cell noCPT: qHTS for Inhibitors of human tyrosyl-DNA phosphodiesterase 1 (TDP1): qHTS in cells in absence of CPT; DT40 Tdp1-/- hTDP1 cells, no CPT, ATP luminescence, 48 h; AID 686978, 2013; Potency, µM (titrated, usually from 46.2 µM), inactives show top-dose activity change, negative = growth inhibition, hits mostly inhibitors; actives 15% (n = 420,000); note: potency is the fitted concentration of half-maximal effect; % is set by controls: 0 for no effect and ±100 for the full control effect; nearly all actives have a fitted effect of over 55% in size
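Chicken DT40 Tdp1-/- cells complemented with human TDP1, screened without camptothecin (DMSO vehicle only), 400 cells/well. Compounds pin-transferred, cells incubated at 37 °C for at least 48 hr. Growth read as ATP-dependent luminescence (CellTiter-Glo, 30 min at RT).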
DT40 TDP1 CPT: qHTS for Inhibitors of human tyrosyl-DNA phosphodiesterase 1 (TDP1): qHTS in cells in presence of CPT | chicken DT40 Tdp1-/-;hTDP1 cells + 20 nM CPT, ATP luminescence, 48 h | Potency, µM (doses to about 46.2 µM), for the others: at the highest dose activity change, negative = growth inhibition, actives largely listed as inhibitors | actives 12% (n = 420,000) | AID 686979, 2013; note: potency is the fitted concentration of half-maximal effect; % is set by controls: 0 for no effect and ±100 for the full control effect; nearly all actives have a fitted effect of over 55% in size
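Chicken DT40 Tdp1-/- cells complemented with human TDP1, 400 cells/well, exposed to compounds plus 20 nM camptothecin for at least 48 h at 37 C; viability read as ATP content by CellTiter-Glo luminescence.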
HepG2 tox: qHTS for Inhibitors of TGF-b: Cytotox Counterscreen | HepG2 CAGA-GFP viability, ATP luminescence, 18 h | Potency, µM (series often up to 46.1 µM), inactives show top-dose activity change, negative = cytotoxicity, usual class: cytotoxic | actives 0.76% (n = 410,000); note: potency is the fitted concentration of half-maximal effect
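HepG2 CAGA-GFP cells (1000/well, DMEM with 1% FBS) received compound, then TGF-beta at 500 pg/mL final, and were incubated 18 hours at 37 degrees C. Viability was read by CellTiter-Glo luminescence. Media-only wells were set as complete cell-killing and DMSO as no toxicity.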
TGFb SMAD3 inh: qHTS for Inhibitors of TGF-b; HepG2 CAGA-GFP TGF-b/SMAD3 reporter, GFP fluorescence, 18 h; TGF-beta stimulated, 500 pg/mL final; Potency, µM (highest dose often 46.1 µM), without a hit: at the top dose activity, negative = inhibition, most hits filed as inhibitors; actives 1.2% (n = 410,000); AID 588855, 2011; note: potency is the fitted concentration of half-maximal effect; % is set by controls: 0 for no effect and ±100 for the full control effect; nearly all actives have a fitted effect of over 65% in size
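TGF-beta reporter screen: HEPG2 CAGA-GFP, 1% FBS, 500 pg/mL TGF-beta final, 18 h; per-cell GFP summed per well; curves fitted and categorized by class.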
IL1B secr inh: qHTS for Inhibitors of Inflammasome Signaling: IL-1-beta AlphaLISA Primary Screen; THP-1 LPS/ATP IL-1B secretion, AlphaLISA, 16 h; active compounds read low; actives 4.7% (n = 360,000); AID 743279, 2014; activity change, % at 57.5 µM; in the data active = activity change below about -50%; inconclusive = mostly about -30% to -49%; note: % is set by controls: 0 for no effect and ±100 for the full control effect
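Secreted IL-1B measured by AlphaLISA bead assay after 16 h compound exposure of THP-1 cells; compounds (final up to 57.5 uM) added 1 h before LPS (250 ng/mL) and ATP (1.25 mM) stimulation; lower signal means less secretion.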
TDP1 block: qHTS Assay for Inhibitors of Tyrosyl-DNA Phosphodiesterase (TDP1); Potency, µM (doses to about 130 µM), without a hit: at the highest dose activity change, negative = inhibition, usual class: inhibitors; Tyrosyl-DNA phosphodiesterase 1 (Homo sapiens), Q9NUW8; actives 0.28% (n = 350,000); recombinant TDP1, AlphaScreen DNA substrate cleavage; note: potency is the fitted concentration of half-maximal effect; % is set by controls: 0 for no effect and ±100 for the full control effect; nearly all actives have a fitted effect of over 40% in size
Target sequence (Q9NUW8 whole entry, looked up): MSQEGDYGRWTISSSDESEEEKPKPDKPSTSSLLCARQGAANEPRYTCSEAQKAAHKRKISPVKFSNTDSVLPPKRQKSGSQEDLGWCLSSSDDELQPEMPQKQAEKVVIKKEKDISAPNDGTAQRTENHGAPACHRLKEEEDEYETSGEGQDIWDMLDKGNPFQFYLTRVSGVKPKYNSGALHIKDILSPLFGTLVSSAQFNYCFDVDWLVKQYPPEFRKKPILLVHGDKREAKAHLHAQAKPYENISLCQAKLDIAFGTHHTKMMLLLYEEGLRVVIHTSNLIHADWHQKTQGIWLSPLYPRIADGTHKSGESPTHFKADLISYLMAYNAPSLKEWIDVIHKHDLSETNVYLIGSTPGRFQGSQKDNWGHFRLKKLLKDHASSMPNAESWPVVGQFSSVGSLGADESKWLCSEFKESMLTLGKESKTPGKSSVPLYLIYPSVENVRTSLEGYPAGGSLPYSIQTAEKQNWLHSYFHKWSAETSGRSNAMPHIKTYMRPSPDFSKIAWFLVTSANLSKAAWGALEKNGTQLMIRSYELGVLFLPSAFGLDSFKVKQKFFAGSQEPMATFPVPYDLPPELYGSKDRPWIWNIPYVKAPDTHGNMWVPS
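Tdp1 1 nM final; 15 min RT w/ cpd; substrate 15 nM, 5 min; beads 10 ug/ml, 10 min; AlphaScreen read. Neg ctrl: no enzyme.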
* marks the source's active call; other numbers are inactive results; [ ] = dose if it differs, or a comment. Sampled rows, rich in hits. Any-hit rate of the full collection: about 19%. Unless noted, calls come from the whole dose curve; as a rule, active = well fitted curve in the direction sought with a large enough effect; inconclusive = small, poorly fitted or top-dose-only effect, or another doubt; inactive = no such curve, though single readings can be large; an effect the other way counts as inactive or inconclusive.

How did CC(=O)Nc1ccc(CN(C)c2c(C)nc3ccc(C(=O)N(C)Cc4ccco4)cn23)cc1 do in these assays?
TDP1 cell noCPT: inconclusive; DT40 TDP1 CPT: 16µM*; HepG2 tox: 14%; TGFb SMAD3 inh: 4%; IL1B secr inh: 10

What do the screens show for `Cc1cc(C)c(OCC(=O)NCC2COc3ccccc3O2)c(C)c1` (configuration not stated)?
TDP1 cell noCPT: -20%; DT40 TDP1 CPT: inconclusive; HepG2 tox: 7%; TGFb SMAD3 inh: -3%; IL1B secr inh: inconclusive; TDP1 block: -4%[56.1 µM]

How did Nc1ccc(N=Nc2ccccc2)c(N)c1 do in these assays?
TDP1 block: 26%

What do the screens show for `COc1ccc(NS(=O)(=O)c2ccc3nc(COc4ccc5ccccc5c4)[nH]c3c2)cc1`?
TDP1 cell noCPT: inconclusive; DT40 TDP1 CPT: 18µM*; HepG2 tox: -23%; TGFb SMAD3 inh: inconclusive; IL1B secr inh: -67*; TDP1 block: 8%

What do the screens show for `CC(=O)Nc1ccc(S(=O)(=O)NNC(=O)c2cc3c4ccccc4n(C)c3s2)cc1`?
TDP1 cell noCPT: 5.2µM*; DT40 TDP1 CPT: 5.2µM*; HepG2 tox: -15%; TGFb SMAD3 inh: -5%; IL1B secr inh: -5; TDP1 block: -2%

What do the screens show for `CCS(=O)(=O)N1CCc2cc(C(=O)Nc3cccc(C)c3C)ccc21`?
TDP1 cell noCPT: inconclusive; DT40 TDP1 CPT: inconclusive; HepG2 tox: -8%; TGFb SMAD3 inh: 2%; TDP1 block: 11%

How did COCc1c(C(=O)Nc2ccc(C)c(S(=O)(=O)N3CCOCC3)c2)oc2ccccc12 do in these assays?
TDP1 cell noCPT: inconclusive; DT40 TDP1 CPT: inconclusive; HepG2 tox: -6%; TGFb SMAD3 inh: inconclusive; IL1B secr inh: -3

What do the screens show for `Cc1occc1-c1nnc(SCC(=O)Nc2ccccc2N2CCCCC2)n1C`?
TDP1 cell noCPT: 18µM*; DT40 TDP1 CPT: 18µM*; HepG2 tox: -12%; TGFb SMAD3 inh: -11%; IL1B secr inh: -53*; TDP1 block: 2%

Results for COC(=O)C1[C@H]2C(=O)N(Cc3cccs3)C[C@]23C=C[C@H]1O3 (some centres not stated) ?
TDP1 cell noCPT: -9%; DT40 TDP1 CPT: 11%; HepG2 tox: 12%; TGFb SMAD3 inh: 9%; IL1B secr inh: -8; TDP1 block: -2%

How did Cc1n[nH]c(=O)c2c(NC(=O)CSc3nn(-c4ccccc4)c(=S)s3)oc(C)c12 do in these assays?
TDP1 cell noCPT: -10%; DT40 TDP1 CPT: -4%; HepG2 tox: 7%; TGFb SMAD3 inh: inconclusive; IL1B secr inh: 12; TDP1 block: -10%

Results for Cc1ccc(OCC(=O)Nc2ccc3nc(SCC(=O)N(C)c4ccccc4)sc3c2)cc1 ?
TDP1 cell noCPT: 15µM*; DT40 TDP1 CPT: inconclusive; HepG2 tox: -12%; TGFb SMAD3 inh: -16%; TDP1 block: 5%

How did O=S(=O)(c1ccccc1)N1CCC2(CCCN(C(c3ccccc3)c3ccccc3)C2)CC1 do in these assays?
TDP1 cell noCPT: -4%; DT40 TDP1 CPT: 7%

What do the screens show for `Cc1ccc(C)c(S(=O)(=O)N2CCN(C(=O)c3ccccc3Cc3ccccc3)CC2)c1`?
TDP1 cell noCPT: inconclusive; DT40 TDP1 CPT: 11%; HepG2 tox: 6%; TGFb SMAD3 inh: inconclusive; IL1B secr inh: -59*; TDP1 block: 2%

What do the screens show for `Cc1cc(CNC(=O)[C@H](C)[C@H]2C[C@]2(C)[C@H](NC(=O)OCc2ccccc2)c2ccccc2)nn1C`?
TDP1 block: 8%

How did CCN1C(=O)[C@H]2[C@H]3[C@H](O)[C@H](O)C/C(=N/O[C@@H]4O[C@@H](COC(C)=O)[C@@H](OC(C)=O)[C@@H](OC(C)=O)[C@H]4OC(C)=O)[C@H]3CC[C@@H]2C1=O do in these assays?
TDP1 block: 7%[21 µM]

What do the screens show for `CCOC(=O)C1CCN(Cc2cnc(Oc3ccc(C(C)(C)C)cc3)s2)CC1`?
TDP1 cell noCPT: 21µM*; DT40 TDP1 CPT: inconclusive; HepG2 tox: -16%; TGFb SMAD3 inh: 0%; IL1B secr inh: 47; TDP1 block: -2%

How did CC(=O)NS(=O)(=O)c1ccc(NC(=O)c2ccc(NC(=O)c3cccs3)cc2)cc1 do in these assays?
TDP1 cell noCPT: 19%; DT40 TDP1 CPT: 1%; HepG2 tox: 14%; TGFb SMAD3 inh: -2%; IL1B secr inh: -21; TDP1 block: 45µM*

Results for Cc1cc(C)n2c(Nc3c(C)cccc3C)c(CC(C)C)nc2n1 ?
TDP1 cell noCPT: 23µM*; DT40 TDP1 CPT: inconclusive; IL1B secr inh: -4

Results for CCCCn1c(SCc2nc(N)nc(Nc3ccccc3C)n2)nc2ccccc2c1=O ?
TDP1 cell noCPT: 18µM*; DT40 TDP1 CPT: inconclusive; HepG2 tox: -17%; TGFb SMAD3 inh: -11%; IL1B secr inh: -28; TDP1 block: 4%

Results for CN(C)c1cccc(C(=O)N2CCC(c3c[nH]c4ccccc34)(c3c[nH]c4ccccc34)CC2)c1 ?
TDP1 cell noCPT: inconclusive; DT40 TDP1 CPT: inconclusive; HepG2 tox: 6%; TGFb SMAD3 inh: inconclusive; TDP1 block: 10%

How did Cc1ccc2c(c1)N(CC(=O)NC1CCCC(C)C1C)C(=O)c1cccnc1O2 (configuration not stated) do in these assays?
TDP1 cell noCPT: 0%; DT40 TDP1 CPT: -16%; HepG2 tox: -10%; TGFb SMAD3 inh: 6%; IL1B secr inh: 7
